One test concerns the target Albumin (Bos taurus) (UniProt P02769). The test can be described thus: compounds binding labelled BSA control protein – biochemical, small-molecule microarray, Alexa647 label, 635/667 nm fluorescence, artefact control for SMM control protein annotation, profiling panel (AID 1118).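 Also: score merges 667 nm emission intensity and signal-to-noise per printed compound spot.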 Conditions: BSA-A647 binding, fluorescence 635 nm, higher = more signal.
Test [1] can be described thus: probe aXIP binding to arrayed compounds – biochemical, NeuroSMM set, 635/667 nm fluorescence, primary screen (AID 1119).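 Also: probe is the protein aXip251-270 applied at 1 µg/mL to compound-printed slides; binding of probe to printed compounds measured as 667 nm fluorescence plus signal to noise.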 The following applies: small-molecule microarray, higher = more signal, called active from +8 up or from −8 down.
The nature of test [2]: probe aNOTCH3 binding on compound microarray – biochemical, small-molecule microarray, 635/667 nm fluorescence, primary screen (AID 1120).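 Also: probe is a biotin-tagged antibody raised against NOTCH3 rather than NOTCH3 protein; score merges spot fluorescence near 667 nm with spot signal to noise.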 The following applies: higher = more signal.
Test [3] in a line: probe aNOTCH2 binding on compound microarray – biochemical, small-molecule microarray, 635/667 nm fluorescence, primary screen (AID 1121).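 Also: score merges feature fluorescence read at 667 nm with its signal to noise.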 The following applies: higher = more signal.
Test [4] deals with Carbonic anhydrase 2 (Homo sapiens) (UniProt P00918). The test can be described thus: compounds binding carbonic anhydrase 2 – biochemical, small-molecule microarray, Alexa647-labelled CAII, profiling panel (AID 1122). The following applies: CAII-A647 binding fluorescence, higher = more signal.
A short description of test [5]: COS7 lysate on small-molecule microarray, probe aHis, 635 nm (AID 1123).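 Also: z-score combines 667nm fluorescence intensity with signal-to-noise per printed compound spot.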 Conditions: COS7 cell lysate, fluorescence, higher = more signal.
Test [6] is described as follows: probe aLAP1 signal on lysate-treated microarray – cell lysate, small-molecule microarray, COS7 lysate, primary screen (AID 1124).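 Also: lysate comes from COS7 cells expressing LAP1 and is applied at 0.3 µg/mL; score merges spot fluorescence near 667 nm with signal-to-noise over triplicate slides.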 Conditions: probe aLAP1, fluorescence, higher = more signal.
For another test, the system named is Sam68 (KHDRBS1). The test can be described thus: compounds binding KHDRBS1 protein – biochemical, small-molecule microarray, 635 nm fluorescence, primary screen (AID 1125).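 Also: score merges 667 nm channel intensity with signal to noise over triplicate slides.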 Conditions: higher = more signal.
Test [7] relates to Chordin-like protein 2 (CHRDL2). The test is described as follows: compounds binding chordin-like 2 – biochemical, small-molecule microarray, 635 nm fluorescence, primary screen (AID 1126).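 Also: printed compound slides probed with Chrdl2 protein at 4 µg/mL for 1 h at 4 C; score merges 667 nm emission intensity with signal to noise over three replicate slides.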 The following applies: fluorescence 635 nm, higher = more signal.
Test [8] has as its target Concanavalin-A (Canavalia ensiformis) (UniProt P02866). The test can be described thus: compounds binding concanavalin A lectin – biochemical, small-molecule microarray, Alexa647 label, 635 nm, artefact control for SMM control protein annotation, primary screen (AID 1127).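 Also: z combines 667 nm emission intensity with signal-to-noise across three replicate slides.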 The following applies: ConA-A647 binding fluorescence, higher = more signal.

SMILES strings stand for the structures. Activity calls are given as the source filed them.

Sequence of Concanavalin-A (Canavalia ensiformis) (P02866 whole entry, looked up): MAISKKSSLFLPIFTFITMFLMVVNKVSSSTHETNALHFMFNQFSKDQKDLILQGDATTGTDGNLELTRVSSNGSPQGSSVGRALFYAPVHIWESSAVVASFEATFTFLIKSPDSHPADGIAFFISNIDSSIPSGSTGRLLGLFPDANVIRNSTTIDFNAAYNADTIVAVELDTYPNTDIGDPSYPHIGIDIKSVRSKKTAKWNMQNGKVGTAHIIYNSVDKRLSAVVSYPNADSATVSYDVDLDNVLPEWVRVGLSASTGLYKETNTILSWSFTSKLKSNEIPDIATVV
Sequence of Albumin (Bos taurus) (P02769 whole entry, looked up): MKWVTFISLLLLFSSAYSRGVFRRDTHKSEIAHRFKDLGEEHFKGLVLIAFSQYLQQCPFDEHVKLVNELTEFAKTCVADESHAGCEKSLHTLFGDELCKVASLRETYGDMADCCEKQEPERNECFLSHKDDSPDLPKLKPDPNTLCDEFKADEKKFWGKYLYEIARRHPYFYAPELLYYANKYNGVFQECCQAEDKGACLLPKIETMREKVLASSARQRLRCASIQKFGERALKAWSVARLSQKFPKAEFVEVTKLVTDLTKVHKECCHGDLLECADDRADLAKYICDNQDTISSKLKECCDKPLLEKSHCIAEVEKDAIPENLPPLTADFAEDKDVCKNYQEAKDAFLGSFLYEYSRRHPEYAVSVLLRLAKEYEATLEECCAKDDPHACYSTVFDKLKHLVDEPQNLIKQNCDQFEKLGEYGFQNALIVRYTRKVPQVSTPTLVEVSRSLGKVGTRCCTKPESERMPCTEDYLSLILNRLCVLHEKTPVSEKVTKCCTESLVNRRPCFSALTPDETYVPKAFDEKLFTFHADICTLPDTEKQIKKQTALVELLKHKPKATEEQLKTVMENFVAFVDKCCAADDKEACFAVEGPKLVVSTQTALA

As to `Cc1c(NC(=O)/C(C#N)=C/C=C/c2ccc(N(C)C)cc2)c(=O)n(-c2ccccc2)n1C`, the composite z-score with Albumin (Bos taurus) is 0.376; in [2] it was 0.308; in test [3] it was 0.292; in test [4], 0.456; in test [5], 2.54; in test [6], -0.154. Also, the results for the composite z-score (with Sam68 (KHDRBS1); in [7]; in test [8]) were 1.22, 0.568 and 1.1, respectively. The composite Z-score in [1] is 1.02 (inactive).

In the case of `COCCOC(=O)N1C(=O)[C@@]2(c3cc(C#CC4(O)CCCCCC4)ccc31)[C@H](C(=O)N1CCCCCCC1)[C@H]1C(=O)O[C@H](c3ccccc3)[C@H](c3ccccc3)N1[C@@H]2c1ccc(OCCO)cc1`, the composite z-score in the test with Albumin (Bos taurus) amounted to 0.513; in test [2], 1.73; in [3], 0.819; in test [4] it was 0.705; in test [5], 3.34; in [6], 1.35. The composite z-score turned out to be 1.29 in the test on Sam68 (KHDRBS1), 1.52 in test [7] and 1.14 in test [8]. Further, in test [1], the composite Z-score is 3.82 (inactive).

For the compound `COc1ccc(C(O)C2C=CC3C(=O)N(c4ccccc4)C(=O)C3N2Nc2ccc(C#N)cc2)c2ccccc12` (stereo not given), the composite z-score in the test with Albumin (Bos taurus) turned out to be 1.07; in test [2] it was 0.0248; in [3], 0.0847; in [4], 0.734; in [5], 2.48; in test [6] it was 0.537. The composite z-score in the test with Sam68 (KHDRBS1) is 1.28; in test [7] it was -0.32; in test [8], 1.22. Moreover, the composite Z-score in test [1] is 1.3 (inactive).

On to `CC(C)(C)OC(=O)CC[C@]1(C(=O)NCCN2CCOCC2)N=C(c2ccc(OCCCO)cc2)O[C@H]1c1ccccc1`, for which the composite z-score with Albumin (Bos taurus) is 0.824; in test [2], 0.0636; in test [3], -0.075; in test [4], 0.745; in [5], 2.28; in test [6], -0.657. The composite z-score in the test with Sam68 (KHDRBS1) is 0.218; in [7], -1.21; in test [8], 1.16. In [1], the composite Z-score is -0.985 (inactive).

Regarding `CCOC(=O)C1=CC[C@@H](c2ccccc2C(F)(F)F)N(S(=O)(=O)c2ccc(C)cc2)C1`, the composite z-score with Albumin (Bos taurus) was 0.959; in test [2], 0.694; in test [3] it was 0.311; in test [4], 0.411; in [5], 1.57; in test [6], 0.95. In addition, the composite z-score in the test on Sam68 (KHDRBS1) is 1.1; in [7], -0.41; in test [8] it was 1.13. In test [1], the composite Z-score was 0.917 (inactive).

For the compound `C[C@]1(C(=O)O)c2ccccc2C(=O)N(Cc2ccccc2)[C@H]1c1ccc(CO)cc1`, the composite z-score in the test with Albumin (Bos taurus) is -0.408; in test [2], -0.236; in test [3] it was -0.0859; in test [4] it was 0.756; in test [5], 0.096; in test [6], -0.581. In addition, the composite z-score in the test with Sam68 (KHDRBS1) is -1.45; in [7], -1.48; in test [8], -1.34. Also, the composite Z-score in test [1] is 0.174 (inactive).

With `CC[C@H]1C2=C3C(CC[C@H]4C(OCc5ccc(F)cc5C(F)(F)F)OC[C@](C)([C@@H]34)N(C(=O)OC(C)(C)C)C2)C2COC(=O)OCC21` (stereo not given in full), the composite z-score in the test with Albumin (Bos taurus) worked out at 0.911; in [2] it was 0.367; in test [3] it was 0.0755; in test [4], 0.578; in [5], 2.62; in [6], 0.494. The results for the composite z-score (in the test on Sam68 (KHDRBS1); in test [7]; in test [8]) were 1.32, -1.64 and 0.994, respectively. The composite Z-score in test [1] is 0.572 (inactive).

As for `CC(C)(C)N1CC=CC23O[C@@H]4C=CCOC(=O)[C@@H]4[C@H]2C(=O)N(CCCO)[C@@H]3C1=O` (stereo not given in full), the composite z-score with Albumin (Bos taurus) was -1.37; in test [2], -0.478; in [3] it was -0.179; in test [4], 0.917; in test [5], 0.216; in [6], -0.343. The composite z-score with Sam68 (KHDRBS1) was -1.01; in test [7], -1.64; in [8] it was -1.62. Besides, in test [1], the composite Z-score was 0.701 (inactive).

In the case of `Cc1ccc(S[C@]2(C(=O)NC(C)C)CC(=O)N(Cc3ccccc3C(F)(F)F)[C@@H]2c2ccc(CO)cc2I)cc1`, the composite z-score in the test with Albumin (Bos taurus) is 0.671; in test [2], -0.236; in [3], -0.128; in test [4], 0.344; in test [5] it was 0.352; in test [6] it was -0.0811. Further, the composite z-score was 0.0747 in the test with Sam68 (KHDRBS1), -1.35 in [7] and -0.03 in [8]. Also, the composite Z-score in [1] is 0.0903 (inactive).

Turning to `COc1ccc(C(O)C2C=CC3C(=O)N(C)C(=O)C3N2N2CCCCC2)cc1` (stereo not given), the composite z-score in the test with Albumin (Bos taurus) stood at 0.999; in test [2], 0.272; in test [3], 0.233; in [4], 0.761; in [5], 2.14; in test [6] it was 0.986. Moreover, the composite z-score in the test with Sam68 (KHDRBS1) was determined as 1.1; in test [7] it was 0.248; in test [8] it was 1.11. Besides, the composite Z-score in test [1] was 0.0811 (inactive).

For `CC(=O)N1Cc2ccccc2C[C@]2(N=C(c3ccc(OCCCO)cc3)O[C@@H]2c2ccccc2)C1=O`, the composite z-score with Albumin (Bos taurus) was -0.569; in test [2] it was 0.0242; in test [3] it was -0.0424; in [4], 0.552; in test [5], 2.87; in test [6], 0.451. For the same compound, the composite z-score in the test on Sam68 (KHDRBS1) was 1.3; in [7], 0.15; in test [8] it was 1.13. In addition, the composite Z-score in test [1] is 0.581 (inactive).
